130 sequences from the supplement of paper PMC8291772 can be followed below.

± gives the standard error. The full ranking holds about 1,300 sequences; the median of “fluorescence a.u.” is about 38, and the highest 2% start at about 280. The sample holds the highest values, similar sequences and a random draw of the others, so the mix is not that of the screen.

In the test the target is terminal deoxynucleotidyl transferase (calf thymus) (UniProt P06526). The test is described as follows: TdT poly-dT extension signal (Cy3 hybridisation fluorescence, uncapped minus capped) (fluorescence a.u.); higher = more efficient initiation of TdT extension. The settings on record: initiator chemistry: L-DNA (mirror-image), free 5'-OH (3'-tethered via HEG linker). The protocol: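 All mono- to pentamer D-DNA or L-DNA initiators were made by forward (3'->5') photolithographic in situ synthesis on glass on a hexaethylene glycol linker, leaving a free 5'-OH. Each was made in uncapped and DMTr-dT-capped versions, about 11 replicates each. Arrays were extended with calf thymus TdT (0.2 U/uL), 100 uM dTTP and 0.25 mM CoCl2 for 120 min at 37 C, hybridised with an rA18-Cy3 probe and scanned at 532 nm. The value is the mean uncapped minus the mean capped signal. IDs read 5'->3'. L-DNA is mirror-image; D-DNA 5'-OH initiators were below LOD (no extension).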
Chain of terminal deoxynucleotidyl transferase (calf thymus) (P06526 whole entry): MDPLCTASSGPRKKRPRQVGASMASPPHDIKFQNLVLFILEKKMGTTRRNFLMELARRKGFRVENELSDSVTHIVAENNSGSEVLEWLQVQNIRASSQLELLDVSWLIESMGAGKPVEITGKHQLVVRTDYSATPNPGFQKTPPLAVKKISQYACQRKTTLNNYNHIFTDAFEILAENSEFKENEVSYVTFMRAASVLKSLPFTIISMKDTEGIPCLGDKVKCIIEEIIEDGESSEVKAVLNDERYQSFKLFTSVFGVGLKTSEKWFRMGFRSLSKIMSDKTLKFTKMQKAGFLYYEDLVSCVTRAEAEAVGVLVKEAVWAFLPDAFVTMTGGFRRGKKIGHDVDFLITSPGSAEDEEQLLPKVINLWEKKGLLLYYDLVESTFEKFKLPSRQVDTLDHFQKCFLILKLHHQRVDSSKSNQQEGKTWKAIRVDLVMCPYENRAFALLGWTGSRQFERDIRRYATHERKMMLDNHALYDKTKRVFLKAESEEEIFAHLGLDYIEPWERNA
With TTCCA, the “TdT poly-dT extension signal” value worked out at 299 ± 18. Consider CTCTT, for which the “TdT poly-dT extension signal” value worked out at 122 ± 10. As to GTTTT, the “TdT poly-dT extension signal” value came out at 125 ± 8.3. Turning to GTAG, the “TdT poly-dT extension signal” value was 159 ± 11. Consider TTCTA, for which the “TdT poly-dT extension signal” value came to 312 ± 31. Next, ACCA: 87.8 ± 9.2; TTCTT: 311 ± 24. To ACAGT belongs 65.8 ± 8.1.

Turning to TTAGG, the “TdT poly-dT extension signal” value is 444 ± 29.

Take CTCTA: the “TdT poly-dT extension signal” value is 130 ± 12. Consider GTCCG, for which the “TdT poly-dT extension signal” value is 147 ± 12. To AGCGC belongs 57.8 ± 6.1; to CTAGT, 157 ± 12; to TTAGA, 396 ± 35.

Consider TAAAC, for which the “TdT poly-dT extension signal” value was determined as 191 ± 19. Next, TGAGC: 147 ± 8.6. For CTCGG, the “TdT poly-dT extension signal” value worked out at 158 ± 9.7. Next, TTTCA: 281 ± 27; CTTCA: 130 ± 11. Next, ACAAC: 92.6 ± 6.6. TTTA: the “TdT poly-dT extension signal” value was 271 ± 29. Next, CAGAG: 71.3 ± 6.3; TAAAT: 192 ± 18; ATACG: 188 ± 13.

For TTCT, the “TdT poly-dT extension signal” value is 243 ± 31. As for GACTG, the “TdT poly-dT extension signal” value is 85.6 ± 6.6. In the case of CTACT, the “TdT poly-dT extension signal” value turned out to be 152 ± 15. Next, GTCGG: 178 ± 14; CGTTT: 51.4 ± 5. To CTCGA belongs 135 ± 12; to TAAG, 161 ± 15; to TAGGA, 123 ± 9.3. To ATTAG belongs 195 ± 19; to AGTGT, 44.6 ± 5.9. Consider GAGGT, for which the “TdT poly-dT extension signal” value amounted to 55.2 ± 5.3.

On to CTCG, for which the “TdT poly-dT extension signal” value stood at 124 ± 17.

Consider TCTCT, for which the “TdT poly-dT extension signal” value is 347 ± 200.

On to ATCTG, for which the “TdT poly-dT extension signal” value came to 143 ± 16. As to CACCG, the “TdT poly-dT extension signal” value is 74.4 ± 8.1. To ATGCC belongs 109 ± 15; to TTCGT, 330 ± 27. In the case of TTAGT, the “TdT poly-dT extension signal” value stood at 368 ± 28. Next, GTAGG: 181 ± 10; TGTA: 126 ± 10; CCAAG: 120 ± 9.5. Turning to CTAGG, the “TdT poly-dT extension signal” value was determined as 182 ± 8.8. To GTAGT belongs 130 ± 11; to ATAGC, 182 ± 14.

With TTACT, the “TdT poly-dT extension signal” value amounted to 396 ± 14. As for GATGC, the “TdT poly-dT extension signal” value came out at 82.1 ± 9.4. GTTAA: the “TdT poly-dT extension signal” value stood at 194 ± 15. On to GTACT, for which the “TdT poly-dT extension signal” value is 137 ± 10. To TAGCC belongs 105 ± 7.2. Turning to CCTGG, the “TdT poly-dT extension signal” value amounted to 79.5 ± 7.8. Next, ACCG: 78.2 ± 8; TTTTA: 302 ± 24.

As to GTCTT, the “TdT poly-dT extension signal” value stood at 128 ± 8.

In the case of ATCCA, the “TdT poly-dT extension signal” value is 153 ± 10.

As to TTAGC, the “TdT poly-dT extension signal” value was 308 ± 15. Consider GTACG, for which the “TdT poly-dT extension signal” value came out at 158 ± 12. As to TTCTG, the “TdT poly-dT extension signal” value is 320 ± 24. To TTCCG belongs 388 ± 25. Consider TTACG, for which the “TdT poly-dT extension signal” value was 380 ± 28. Next, CCTAA: 98.7 ± 6; CTACC: 127 ± 19; CCAC: 93 ± 7.6.

With GTCTG, the “TdT poly-dT extension signal” value was determined as 128 ± 7.3. Next, ATCCC: 147 ± 16; TTTTC: 242 ± 27. Turning to TCGAT, the “TdT poly-dT extension signal” value turned out to be 152 ± 12. Next, ATCGA: 206 ± 17.

With TTTAT, the “TdT poly-dT extension signal” value was determined as 331 ± 24.

Turning to CTAGA, the “TdT poly-dT extension signal” value was 170 ± 11. To CCGGA belongs 78.7 ± 10; to GCCGC, 93.5 ± 6.3; to CTTTG, 141 ± 13. As to GTTAC, the “TdT poly-dT extension signal” value is 130 ± 11. Consider ATTAT, for which the “TdT poly-dT extension signal” value came to 152 ± 14.

In the case of TGCC, the “TdT poly-dT extension signal” value came to 126 ± 14. To GTCGC belongs 137 ± 12; to TGCGC, 154 ± 12.

With TTCGG, the “TdT poly-dT extension signal” value stood at 347 ± 20. For ACGAA, the “TdT poly-dT extension signal” value came out at 76.9 ± 4.9.

For ATAGG, the “TdT poly-dT extension signal” value amounted to 198 ± 12. As to TTTAC, the “TdT poly-dT extension signal” value was found to be 344 ± 22.

On to TTCGC, for which the “TdT poly-dT extension signal” value came to 323 ± 18. CCTA: the “TdT poly-dT extension signal” value is 84.4 ± 13.

On to GTTTA, for which the “TdT poly-dT extension signal” value is 123 ± 9.7. With TGTCA, the “TdT poly-dT extension signal” value worked out at 114 ± 7.2. To CGGTC belongs 31.7 ± 5.1; to AATTG, 77.2 ± 7.

CTTAT: the “TdT poly-dT extension signal” value turned out to be 106 ± 7.6.

For TCATT, the “TdT poly-dT extension signal” value is 134 ± 15. On to CTCGT, for which the “TdT poly-dT extension signal” value is 115 ± 9.

With ATGCT, the “TdT poly-dT extension signal” value amounted to 116 ± 7.5.

With TTTAA, the “TdT poly-dT extension signal” value turned out to be 392 ± 18. Regarding TTACA, the “TdT poly-dT extension signal” value turned out to be 344 ± 20. For CATGG, the “TdT poly-dT extension signal” value is 80 ± 9.5. Consider TACGA, for which the “TdT poly-dT extension signal” value was 194 ± 14.

As to TCCG, the “TdT poly-dT extension signal” value was 221 ± 19. To TTACC belongs 393 ± 30; to TCTCA, 199 ± 18. On to GTAGA, for which the “TdT poly-dT extension signal” value turned out to be 191 ± 19. For the sequence TTAC, the “TdT poly-dT extension signal” value worked out at 275 ± 24. Next, TATC: 171 ± 12; GACCT: 77.6 ± 11; CTAGC: 134 ± 8.7. To TTAG belongs 308 ± 27; to ATACA, 204 ± 18. On to CAGTG, for which the “TdT poly-dT extension signal” value worked out at 49.3 ± 7.1. Consider TTCGA, for which the “TdT poly-dT extension signal” value is 367 ± 21. To GCACG belongs 87 ± 5.5. Next, GTACA: 152 ± 8.5; TTCG: 284 ± 31; ACCCA: 77.1 ± 11. For CCACT, the “TdT poly-dT extension signal” value stood at 90 ± 7.8. For the sequence AGTA, the “TdT poly-dT extension signal” value stood at 44.2 ± 4.4.

In the case of CTCCG, the “TdT poly-dT extension signal” value was found to be 127 ± 11. As for ACTGG, the “TdT poly-dT extension signal” value came to 71.1 ± 8.8. With CTTAA, the “TdT poly-dT extension signal” value stood at 181 ± 12.

Turning to TCTC, the “TdT poly-dT extension signal” value was 128 ± 17.

For the sequence CTTTA, the “TdT poly-dT extension signal” value was 106 ± 9.8. To CTCGC belongs 146 ± 15; to CTTT, 127 ± 17; to GTACC, 143 ± 13. To ATCGT belongs 189 ± 13.

Take GCCTG: the “TdT poly-dT extension signal” value was 90.6 ± 8.8. TACA: the “TdT poly-dT extension signal” value stood at 178 ± 8. As to TTTAG, the “TdT poly-dT extension signal” value stood at 345 ± 24.

As to CTTAC, the “TdT poly-dT extension signal” value came to 153 ± 14.
